# Assay results from PubChem BioAssay AID2017 (National Center for Advancing Translational Sciences (NCATS), 2009).
# Results filed as inconclusive are left out. A number with no mark means an inactive call. Calls follow the shape of the dose curve; as a rule, active = well fitted curve in the direction sought with a large enough effect; inconclusive = small, poorly fitted or top-dose-only effect, or another doubt; inactive = no such curve, though single readings can be large or run the other way.
# System: 4-diphosphocytidyl-2-C-methyl-D-erythritol kinase IspE (bacterial, species not stated)
# Experiment: Confirmatory Assay for Inhibitors of Human Galactokinase (GALK): CDP-Me assay counterscreen
# Conditions: ATP depletion, Kinase-Glo luminescence; series mostly up to 115 µM; activity change, negative = inhibition: at the top concentration
# Excerpt: NIH Molecular Libraries Probe Production Centers Network [MLPCN] NIH Chemical Genomics Center [NCGC] MLPCN Grant: R03 MH085689-01 Assay Submitter (PI): Kent Lai (University of Utah School of Medicine, 50 N Mario Capecchi Drive, Salt Lake City, UT 84132) NCGC Assay Overview The GHMP kinase family is a unique class of important enzymes that plays an essential role in many metabolic processes. It contains more than 170 protein members among which are the galactokinase (GALK) and the CMK enzymes. GALK plays a crucial role in galactose processing and is a potential therapeutic target for Classic Galactosemia (OMIM: 230400). CMK is involved for the non-mevalonate synthesis of isoprenoids precursors and natural products like sterols or ubiquinones which are important to many biological functions. Although the sequence identity between GALK and CMK is low, the three-dimensional structures and active sites are highly similar. Therefore to determine the validity and selectivity of an active compound observed in the GALK qHTS screen (AID: 1868), a bioluminescent counter-screen targeting bacterial CMK was developed. In addition, because the mevalonate independent synthesis of isoprenoids are more prevalent in opportunistic pathogens such as bacteria, CMK is a potential novel therapeutic target where selective inhibitors could be used to determine potential antibacterial effects. The CMK (provided by Kent Lai) was assayed using ATP and 4-diphosphocytidyl-2-C-methyl-D-erythritol (CDP-ME; Echelon, cat# I-M052) as substrates. Promega Kinase-Glo Plus (cat# V3774) technology was used to detect the residual ATP following kinetic reaction. Briefly, the Kinase-Glo Plus contains Ultra-Glo [5] luciferase and D-luciferin which generates a bioluminescence signal from the remaining ATP.
# NCGC Assay Protocol Summary: Three uL/well of substrate solution (15 uM ATP, 30 uM CDP-ME, 20 mM HEPES pH8.0, 5 mM MgCl2, 40 mM KCl, 1 mM DTT, 0.01% BSA final concentration) was dispensed into 1536-well, assay plates (Greiner, solid white medium-binding plates) with Aurora Discovery BioRAPTR Flying Reagent Dispenser (FRD; Beckton-Dickenson). […] One uL/well enzyme solution (0.25 ug/mL CDP-Me kinase, 20 mM HEPES pH8.0, 5 mM MgCl2, 40 mM KCl, 1 mM DTT, 0.01% BSA final concentration) was then added using the FRD yielding a total kinase reaction volume of 4 uL/ well. After 1 hour of room temperature incubation, 4 uL Kinase-Glo Plus reagent was added for a final assay volume of 8 uL/well. After 1 min, luminescence was detected with the ViewLux plate reader (Perkin Elmer, Waltham, MA) using a 1 sec exposure time and 2x binning settings.
row,SMILES,"activity change, negative = inhibition [%]"
1,CC1(C)CC(=O)C2=C(C1)NC(Nc1nc3ccccc3o1)=NC21CCCC1,1.93
2,Cc1ccc(F)c(NC(=O)/C(C#N)=C(\O)c2ccc(C(C)(C)C)cc2)c1,-5.97
3,COc1ccc(C/C(O)=C(\C#N)c2nc3ccccc3s2)cc1,-4.02
4,CCOc1cc(/C=C2\C(=O)ON=C2c2ccccc2)cc(Br)c1O,2.32
5,CCOC(=O)C1(Cc2cccc(F)c2)CCN(C(=O)COC)CC1,2.45
6,O=C(COc1ccccc1/C=C\c1[nH]c(=O)[nH]c(=O)c1[N+](=O)[O-])Nc1ccccc1,-1.25
7,N#C/C(=C(/O)c1cc2ccccc2o1)c1nc2ccccc2s1,-3.31
8,N#C/C(=C(/O)Cc1cccc2ccccc12)c1nc2ccccc2s1,-0.506
9,CCOc1cc(/C=C2/C(=N)N3C(=NC2=O)SN=C3S(C)(=O)=O)ccc1OS(=O)(=O)c1ccccc1,-4.75
10,CCOC(=O)c1c(C)[nH]c2c1-c1ccccc1C(=O)C2=O,-7.25
11,O=C1/C(=C\c2cc(Cl)c(O)c(Cl)c2)SC(=S)N1Cc1ccccc1,3.14
12,CC(C)OC(=O)C(C(=O)C(F)(F)F)c1cc(NS(=O)(=O)c2ccc3ccccc3c2)c2ccccc2c1O (stereo not given),0.739
13,Cc1ccc(S(=O)(=O)/N=C2/NC(=O)/C(=C\c3cc(Br)cc(Br)c3O)S2)cc1,-13.1
14,COc1cc(/C=C2\C(=O)ON=C2c2ccccc2)cc(Br)c1O,-2.63
15,CC(=O)c1ccc(NC(=S)Nc2cccc3cnccc23)cc1,-3.41
16,C=CCN1C(=O)/C(=C/c2ccc(OC(C)=O)c(OCC)c2[N+](=O)[O-])SC1=S,-15.3
17,Cc1nn(Cc2noc(C(=O)NCC3CCCO3)n2)c(C)c1Br (stereo not given),-0.906
18,Cc1ccc(C)c(CN2C(=O)CSc3ccc(C(=O)NCCN4CCOCC4)cc32)c1,-1.65
19,S=c1[nH]nc(Cc2sc(-c3ccccc3)nc2-c2ccccc2)o1,1.28
20,CCN1CCN(CCNC(=O)c2ccc3nc(-c4cccc(C)c4)c(-c4cccc(C)c4)nc3c2)CC1,-1.48

row,SMILES,"activity change, negative = inhibition [%]"
1,CCS(=O)(=O)C1=NSC2=NC(=O)/C(=C\c3ccc(OS(=O)(=O)c4ccccc4)cc3)C(=N)N21,-13.2
2,O=C1C(C2=C(O)c3ccccc3C2=O)=Nc2ccccc21,-6.72
3,Cc1[nH][nH]c(=O)c1C(c1ccc(-c2ccc(Cl)c(C(=O)O)c2)o1)c1c(C)[nH][nH]c1=O,-6.09
4,NS(=O)(=O)c1ccc(NC(=S)NNC(=O)c2ccc(Br)o2)cc1,-1.07
5,O=C1C(Cl)=C(N2CCC(C(=O)O)CC2)C(=O)c2ccccc21,-7.29
6,COc1ccc(-n2nnc3c(=O)n(CC(=O)N4CCC(C)CC4)cnc32)cc1,1.87
7,CS(=O)(=O)C1=NSC2=NC(=O)/C(=C\c3ccc(OS(=O)(=O)c4ccccc4)cc3)C(=N)N21,-8.39
8,O=C(O)c1cccc(S(=O)(=O)N2CCC(n3nnc4cc(C(F)(F)F)ccc43)CC2)c1,1.46
9,O=C1C=CC2=C3c4cc(O)c(O)cc4CC3(O)COC2=C1O (stereo not given),-6.18
10,O=C1ON=C(c2ccccc2)/C1=C/c1ccc(O)c(O)c1,2.47
11,Cc1snc(S(=O)(=O)/C(C#N)=N/Nc2ccc(C(F)(F)F)cc2)c1C#N,-2.03
12,CCOC(=O)c1cc(-c2ccc(/C=C3/C(=O)N(c4ccc(C(=O)O)cc4)N=C3C)o2)ccc1Cl,-0.967
13,O=C1c2ccccc2C(=O)C12OC2c1cccc2ccccc12 (stereo not given),-1.36
14,CC1=NN(c2ccccc2)C(=O)/C1=C/c1c(O)n(-c2ccc(F)c(Cl)c2)[nH]c1=O,-6.6
15,O=C1/C(=C\c2ccc(O)c(O)c2)C(c2ccccc2)=NN1c1ccccc1,6.47
16,O=C(O)c1ccc(NC2=C/C(=N/S(=O)(=O)c3ccccc3)c3ccccc3C2=O)cc1,-4.74
17,CCS(=O)(=O)C1=NSC2=NC(=O)/C(=C\c3ccc(OS(=O)(=O)c4ccccc4)c(OC)c3)C(=N)N21,-10.4
18,COCc1cc(CN2CCCC2)c(O)c2ncccc12,2.55
19,COc1ccc2cc(C(N)=O)c(=Nc3ccc(C)cc3)oc2c1,-0.694
20,O=C1CCCC2=C1C1(CCCCC1)N=C(Nc1nc3ccccc3o1)N2,-2.3
